In PubChem BioAssay AID1159580 (chemical genetic matrix, 2015):
In all, about 5,500 compounds went through this assay and about 2,000 (36%) were called active. Another 18% or so got no clear call; they are omitted. Cut-off read from the data, not from the text of the source: active = normalized growth mostly below about 0.91 (no sharp cut-off); inconclusive = no clear call, values can overlap the other calls; inactive = mostly above about 0.92. The list shows a part of the results.

Test: chemical genetic growth profiling, strain panel (AID 1159580);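 note: tested at 20 µM; growth read once vehicle control cultures reached saturation at 30 °C; 1 = growth at the plate median or of vehicle wells; lower values mean less growth of the strain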
Conditions: growth OD
[1] = S. cerevisiae deletion strains, locus YJR075W, strain HOC1, hits give low values
[2] = S. cerevisiae deletion strains, locus YMR307W, strain GAS1, hits give low values
[3] = S. cerevisiae deletion strains, locus YNL322C, strain KRE1, hits give low values
[4] = S. cerevisiae deletion strains, locus YPL055C, strain LGE1, hits give low values
[5] = S. cerevisiae deletion strains, locus YPL241C, strain CIN2, hits give low values
[6] = S. cerevisiae deletion strains, locus YAL013W, strain DEP1, hits give low values
[7] = S. cerevisiae deletion strains, locus YBR229C, strain ROT2, hits give low values
[8] = S. cerevisiae deletion strains, locus YDL101C, strain DUN1, hits give low values
[9] = S. cerevisiae deletion strains, locus YDL134C, strain PPH21, hits give low values
[10] = S. cerevisiae deletion strains, locus YDR150W, strain NUM1, hits give low values
[11] = S. cerevisiae deletion strains, locus YEL061C, strain CIN8, hits give low values
[12] = S. cerevisiae deletion strains, locus YGR078C, strain PAC10, hits give low values
[13] = S. cerevisiae deletion strains, locus YHR030C, strain SLT2, hits give low values
[14] = S. cerevisiae deletion strains, locus YHR087W, strain rtc3, hits give low values
[15] = S. cerevisiae deletion strains, locus YJR043C, strain POL32, hits give low values
[16] = S. cerevisiae deletion strains, locus YKL190W, strain CNB1, hits give low values
[17] = S. cerevisiae deletion strains, locus YLR039C, strain RIC1, hits give low values
[18] = S. cerevisiae deletion strains, locus YLR058C, strain SHM2 (second series), hits give low values
[19] = S. cerevisiae deletion strains, locus YLR085C, strain ARP6, hits give low values
[20] = S. cerevisiae deletion strains, locus YLR262C, strain YPT6, hits give low values
[21] = S. cerevisiae deletion strains, locus YML094W, strain GIM5, hits give low values
[22] = S. cerevisiae deletion strains, locus YMR219W, strain ESC1, hits give low values
[23] = S. cerevisiae deletion strains, locus YMR263W, strain SAP30, hits give low values
[24] = S. cerevisiae deletion strains, locus YNL153C, strain GIM3, hits give low values
[25] = S. cerevisiae deletion strains, locus YNL298W, strain CLA4 (second series), hits give low values
[26] = S. cerevisiae deletion strains, locus YNR030W, strain Alg12, hits give low values
[27] = S. cerevisiae deletion strains, locus YPR135W, strain CTF4, hits give low values
[28] = S. cerevisiae deletion strains, locus YCL061C, strain MRC1, hits give low values
[29] = S. cerevisiae deletion strains, locus YGR229C, strain SMI1, hits give low values

Measured: normalized growth

Nc1ccc(CCNc2ncnc3c2ncn3C2OC(CO)C(O)C2O)cc1 (stereo unspecified)
inactive: S. cerevisiae deletion strains, locus YAL040C, strain CLN3, hits give low values 1.03 | S. cerevisiae deletion strains, locus YCL061C, strain MRC1 (second series), hits give low values 0.997 | S. cerevisiae deletion strains, locus YDR363W, strain ESC2, hits give low values 0.988 | S. cerevisiae deletion strains, locus YER002W, strain NOP16, hits give low values 0.991 | [1] 1 | [2] 1.02 | S. cerevisiae deletion strains, locus YNL175C, strain NOP13, hits give low values 0.985 | S. cerevisiae deletion strains, locus YNL197C, strain WHI3, hits give low values 1.01 | S. cerevisiae deletion strains, locus YNL224C, strain SQS1, hits give low values 0.977 | [3] 0.995 | S. cerevisiae deletion strains, locus YOR083W, strain WHI5 (second series), hits give low values 0.995 | [4] 0.986 | [5] 0.999

OCc1nccn1Cc1ccc(Cl)cc1
inactive: [6] 1.02 | [7] 1 | [8] 1.03 | [9] 1.02 | [10] 1.05 | [11] 1 | [12] 1 | [14] 0.983 | [15] 1.03 | [1] 0.944 | [16] 0.999 | [17] 0.889 | [18] 0.998 | [19] 1.02 | [20] 0.849 | [21] 0.983 | [22] 1.01 | [23] 1.04 | [24] 1.02 | [25] 0.923 | [3] 1 | [26] 0.947 | [4] 1.08 | [5] 1.02 | [27] 1.03
active: [13] 0.288 | [2] 1.51 [resistant]

COC(=O)c1cscc1Sc1ccc(Cl)cc1
inactive: [6] 0.948 | [7] 0.953 | [28] 0.978 | [8] 0.961 | [10] 0.983 | [11] 0.931 | [12] 0.956 | [14] 0.944 | S. cerevisiae deletion strains, locus YJL187C, strain SWE1, hits give low values 0.995 | [15] 0.987 | [1] 0.943 | [18] 0.955 | [21] 0.914 | [22] 0.96 | [23] 0.989 | [24] 0.968 | [25] 0.916 | [4] 0.998 | S. cerevisiae strains, strain wild type, hits give low values 0.949
active: [9] 0.82 | [13] 0.319 | [17] 0.747 | [19] 0.664 | [20] 0.771 | [3] 0.939 | [26] 0.848 | [5] 0.845 | [27] 0.565

COc1cscc1C(N)=O
inactive: [6] 1.01 | [7] 0.984 | [28] 1.02 | [8] 1 | [10] 1.06 | [11] 0.959 | [12] 1.01 | [29] 0.99 | [13] 1.06 | [14] 1.03 | [15] 1.04 | [1] 1.04 | [17] 1.01 | [18] 0.997 | [19] 0.965 | [20] 0.998 | [21] 0.979 | [22] 0.987 | [23] 1.06 | [2] 0.966 | [24] 1.01 | [25] 0.969 | [3] 0.996 | [26] 1.01 | [4] 1.12 | [5] 0.957 | [27] 1.14

COC(=O)c1ccsc1N
inactive: [6] 0.988 | [7] 1 | [8] 1.01 | [10] 1.07 | [11] 0.985 | [12] 1 | [29] 0.981 | [13] 1.09 | [14] 0.995 | [15] 1.02 | [1] 1.01 | [16] 0.99 | [17] 1 | [18] 0.983 | [19] 0.94 | [20] 1.14 | [21] 0.97 | [22] 0.993 | [23] 1.02 | [24] 1 | [25] 0.963 | [3] 0.992 | [26] 0.976 | [4] 0.986 | [5] 0.958 | [27] 1.11
